From PubChem BioAssay (EPA / NIEHS)
Values joined by “and” are separate entries in the source; they are usually repeats but may differ in a detail not shown here. Equal entries are not always repeated. More than one record can exist for a structure, and the calls need not agree. Active and inactive are the calls of the source. How the source made its calls: active means hit-call score of the fitted dose curve at least 0.9, where 1 is the maximum; inactive means score below 0.9.

Assays:
[1] = read-out: Interleukin-1 alpha (IL1a), IL1A (gene 3552); experiment: BSK_KF3CT_IL1a: BioMAP Diversity Plus: KF3CT Assay for Interleukin-1 alpha (IL1a) Biomarker Activity (AID 2283070); conditions: primary human keratinocytes with fibroblasts; actives raise or lower the signal
In short: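 Primary human keratinocyte plus foreskin fibroblast co-culture, dosed and measured at 24 h in 96-well plates. IL-1a level quantified by ELISA; bidirectional fit relative to DMSO.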

[2] = read-out: TIMP metallopeptidase inhibitor 2 (TIMP2), TIMP2 (gene 7077); experiment: BSK_KF3CT_TIMP2: BioMAP Diversity Plus: KF3CT Assay for TIMP metallopeptidase inhibitor 2 (TIMP2) Biomarker Activity (AID 2283071); conditions: primary human keratinocytes with fibroblasts; actives raise or lower the signal
In short: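 Human primary keratinocyte/foreskin fibroblast co-culture dosed with chemical and sampled at 24 h. TIMP-2 levels quantified by ELISA; bidirectional fitting against DMSO negative control as baseline.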

[3] = read-out: Transforming growth factor beta 1 (TGFb1), TGFB1 (gene 7040); experiment: BSK_KF3CT_TGFb1: BioMAP Diversity Plus: KF3CT Assay for Transforming growth factor beta 1 (TGFb1) Biomarker Activity (AID 2283072); conditions: primary human keratinocytes with fibroblasts; actives raise or lower the signal
In short: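 Human keratinocyte plus foreskin fibroblast primary co-culture, dosed with chemical for 24 h. TGF-b1 quantified by ELISA. Activity fitted bidirectionally against DMSO negative control as baseline.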

[4] = read-out: C-C motif chemokine 2 (Homo sapiens) (UniProt P13500); experiment: BSK_KF3CT_MCP1: BioMAP Diversity Plus: KF3CT Assay for Monocyte Chemoattractant Protein 1 (MCP1/CCL2) Biomarker Activity (AID 2283073); conditions: primary human keratinocytes with fibroblasts; actives raise or lower the signal
In short: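 Biomarker MCP-1 is measured by ELISA in primary human keratinocytes co-cultured with foreskin fibroblasts, 24 h after chemical treatment; DMSO serves as the negative control and activity baseline.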

[5] = read-out: Matrix Metallopeptidase 9 (MMP9), MMP9 (gene 4318); experiment: BSK_KF3CT_MMP9: BioMAP Diversity Plus: KF3CT Assay for Matrix Metallopeptidase 9 (MMP9) Biomarker Activity (AID 2283074); conditions: primary human keratinocytes with fibroblasts; actives raise or lower the signal;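 on AC50: MMP9 protein level quantified by ELISA in the co-culture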
In short: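 Human keratinocyte and foreskin fibroblast co-culture exposed to chemicals for 24 h; MMP9 biomarker measured by ELISA, bidirectional fitting relative to DMSO; cytotoxicity tracked by SRB total protein staining in parallel cultures.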

[6] = read-out: urokinase plasminogen activator (uPA), PLAU (gene 5328); experiment: BSK_KF3CT_uPA: BioMAP Diversity Plus: KF3CT Assay for urokinase plasminogen activator (uPA) Biomarker Activity (AID 2283075); conditions: primary human keratinocytes with fibroblasts; actives raise or lower the signal
In short: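 Primary human keratinocyte/foreskin fibroblast co-culture exposed to chemical; uPA measured by ELISA at 24 h. Bidirectional fit versus DMSO, with parallel SRB total-protein staining for cytotoxicity.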

[7] = read-out: CD40, CD40 (gene 958); experiment: BSK_LPS_CD40: BioMAP Diversity Plus: LPS Assay for CD40 Biomarker Activity (AID 2283076); conditions: primary human HUVEC with PBMC; actives raise or lower the signal
In short: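 Using a multiplexed primary human co-culture (umbilical vein endothelium plus PBMC), CD40 was read by ELISA 24 h after dosing, with cytotoxicity tracked by sulforhodamine B staining of parallel cultures and activity fitted bidirectionally versus DMSO.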

[8] = read-out: E-selectin (Homo sapiens) (UniProt P16581); experiment: BSK_LPS_Eselectin: BioMAP Diversity Plus: LPS Assay for Eselectin Biomarker Activity (AID 2283077); conditions: primary human HUVEC with PBMC; actives raise or lower the signal
In short: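 Dose chemical onto LPS-driven HUVEC/PBMC co-culture; after 24 h, run ELISA for E-selectin; fit up- and down-going responses relative to DMSO control.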

[9] = read-out: Interleukin-8 (IL8), CXCL8 (gene 3576); experiment: BSK_LPS_IL8: BioMAP Diversity Plus: LPS Assay for Interleukin-8 (IL8) Biomarker Activity (AID 2283078); conditions: primary human HUVEC with PBMC; actives raise or lower the signal
In short: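 In this LPS system, chemical-treated human umbilical vein endothelium/PBMC co-cultures were harvested at 24 h for IL-8 ELISA.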

[10] = BSK_LPS_SRB: Viability Assessment in the BioMAP Diversity Plus: LPS Assay (AID 2283079); conditions: primary human HUVEC with PBMC;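 further: total protein by sulforhodamine B absorbance as a cytotoxicity measure; measured one day after compound addition; fitted in both directions against DMSO so loss or gain of signal counts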
In short: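 Cytotoxicity endpoint in human endothelial–PBMC co-culture: 24 h exposure, then SRB (0.1%) staining, 560 nm read.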

[11] = read-out: Interleukin-1 alpha (IL1a), IL1A (gene 3552); experiment: BSK_LPS_IL1a: BioMAP Diversity Plus: LPS Assay for Interleukin-1 alpha (IL1a) Biomarker Activity (AID 2283080); conditions: primary human HUVEC with PBMC; actives raise or lower the signal
In short: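 Primary human HUVEC and PBMC co-culture stimulated with LPS is dosed and harvested at 24 h. Both increases and decreases in ELISA-measured IL-1a are scored relative to DMSO.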

[12] = read-out: Monocyte Chemoattractant Protein-1 (MCP1), CCL2 (gene 6347); experiment: BSK_LPS_MCP1: BioMAP Diversity Plus: LPS Assay for Monocyte Chemoattractant Protein-1 (MCP1) Biomarker Activity (AID 2283081); conditions: primary human HUVEC with PBMC; actives raise or lower the signal;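 on AC50: secreted MCP-1 protein quantified by ELISA in culture supernatant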
In short: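 Values derive from bidirectional fitting against DMSO of ELISA-measured MCP-1 in a human primary endothelial and mononuclear cell co-culture, 24 h after chemical addition under LPS activation.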

[13] = BSK_LPS_PGE2: BioMAP Diversity Plus: LPS Assay for Prostaglandin E2 (PGE2) Biomarker Activity (AID 2283082); conditions: primary human HUVEC with PBMC; actives raise or lower the signal;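 on AC50: secreted prostaglandin E2 measured by ELISA in LPS-stimulated co-culture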
In short: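 HUVEC plus PBMC co-culture stimulated with LPS; secreted PGE2 quantified by ELISA 24 h after chemical dosing. Activity fitted bidirectionally against DMSO as negative control and baseline; parallel SRB total-protein staining served as cytotoxicity check.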

[14] = read-out: Macrophage colony-stimulating factor (MCSF), CSF1 (gene 1435); experiment: BSK_LPS_MCSF: BioMAP Diversity Plus: LPS Assay for Macrophage colony-stimulating factor (MCSF) Biomarker Activity (AID 2283083); conditions: primary human HUVEC with PBMC; actives raise or lower the signal
In short: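 Bidirectional fit versus DMSO of ELISA-measured M-CSF in co-cultured human umbilical vein endothelial cells and PBMC, sampled 24 h after dosing.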

[15] = read-out: Tissue Factor, F3 (gene 2152); experiment: BSK_LPS_TissueFactor: BioMAP Diversity Plus: LPS Assay for Tissue Factor Biomarker Activity (AID 2283084); conditions: primary human HUVEC with PBMC; actives raise or lower the signal
In short: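 Read-out: CD142 ELISA, 24 h. System: LPS-driven human endothelial/PBMC co-culture. Analysis: up- or down-signal fitted against DMSO.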

[16] = read-out: Tumor necrosis factor (Homo sapiens) (UniProt P01375); experiment: BSK_LPS_TNFa: BioMAP Diversity Plus: LPS Assay for Tumour Necrosis Factor alpha (TNFa) Biomarker Activity (AID 2283085); conditions: primary human HUVEC with PBMC; actives raise or lower the signal;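 on AC50: TNFa protein level quantified by ELISA in the co-culture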
In short: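 Human umbilical vein endothelial cells co-cultured with PBMC were exposed to test chemical and TNFa measured by ELISA 24 h after dosing. Bidirectional curve fitting was done relative to DMSO as negative control and baseline.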

[17] = read-out: Vascular cell adhesion molecule 1 (VCAM1), VCAM1 (gene 7412); experiment: BSK_LPS_VCAM1: BioMAP Diversity Plus: LPS Assay for Vascular cell adhesion molecule 1 (VCAM1) Biomarker Activity (AID 2283086); conditions: primary human HUVEC with PBMC; actives raise or lower the signal
In short: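 Human umbilical vein endothelial cells co-cultured with peripheral blood mononuclear cells under LPS stimulation were exposed to test chemical for 24 h. VCAM-1 levels were then measured by ELISA, with bidirectional curve fitting relative to DMSO as negative control and baseline.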

[18] = read-out: CD38, CD38 (gene 952); experiment: BSK_SAg_CD38: BioMAP Diversity Plus: SAg Assay for CD38 Biomarker Activity (AID 2283087); conditions: primary human HUVEC with PBMC; actives raise or lower the signal
In short: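 Fluorescence ELISA of cell-surface CD38 served as the read-out, with either increase or decrease fitted against DMSO controls. Cells were a human umbilical vein endothelium plus PBMC co-culture under SEB/TSST-1 stimulation, measured 24 h after dosing.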

[19] = read-out: CD40, CD40 (gene 958); experiment: BSK_SAg_CD40: BioMAP Diversity Plus: SAg Assay for CD40 Biomarker Activity (AID 2283088); conditions: primary human HUVEC with PBMC; actives raise or lower the signal
In short: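 Endpoint derived by fitting increases or decreases versus DMSO controls. CD40 is detected by fluorescence ELISA in a human vascular co-culture of endothelium and PBMC at 24 h.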

[20] = read-out: CD69, CD69 (gene 969); experiment: BSK_SAg_CD69: BioMAP Diversity Plus: SAg Assay for CD69 Biomarker Activity (AID 2283089); conditions: primary human HUVEC with PBMC; actives raise or lower the signal;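 on AC50: cell surface CD69 protein quantified by ELISA with fluorescence detection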
In short: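 Endothelial/PBMC co-culture; chemical added; 24 h incubation; CD69 ELISA with fluorescence detection; bidirectional fit vs DMSO.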

Measured: AC50

Chain of E-selectin (Homo sapiens) (P16581 whole entry, looked up): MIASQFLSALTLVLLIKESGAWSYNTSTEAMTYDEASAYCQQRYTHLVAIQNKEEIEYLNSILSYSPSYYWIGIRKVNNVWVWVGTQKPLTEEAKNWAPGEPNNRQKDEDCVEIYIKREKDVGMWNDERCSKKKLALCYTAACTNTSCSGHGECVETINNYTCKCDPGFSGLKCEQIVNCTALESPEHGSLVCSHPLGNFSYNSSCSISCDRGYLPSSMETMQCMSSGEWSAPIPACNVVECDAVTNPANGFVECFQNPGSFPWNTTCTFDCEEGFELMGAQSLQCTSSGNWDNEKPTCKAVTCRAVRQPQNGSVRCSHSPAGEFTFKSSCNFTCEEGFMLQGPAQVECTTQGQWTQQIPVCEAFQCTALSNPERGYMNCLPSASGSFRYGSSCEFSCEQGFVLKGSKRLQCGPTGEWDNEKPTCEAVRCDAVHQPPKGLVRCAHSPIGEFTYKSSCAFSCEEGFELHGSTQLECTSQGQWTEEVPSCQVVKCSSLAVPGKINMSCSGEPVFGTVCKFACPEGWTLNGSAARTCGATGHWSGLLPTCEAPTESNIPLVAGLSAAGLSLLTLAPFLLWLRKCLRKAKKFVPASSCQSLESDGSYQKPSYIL
Chain of Tumor necrosis factor (Homo sapiens) (P01375 whole entry, looked up): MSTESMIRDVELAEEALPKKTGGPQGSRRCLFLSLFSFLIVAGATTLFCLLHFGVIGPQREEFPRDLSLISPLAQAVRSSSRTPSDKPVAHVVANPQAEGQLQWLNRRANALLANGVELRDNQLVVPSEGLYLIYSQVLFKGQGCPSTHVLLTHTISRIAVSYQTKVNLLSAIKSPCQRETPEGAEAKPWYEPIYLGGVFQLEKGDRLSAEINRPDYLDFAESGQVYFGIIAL

O=C(Nc1ccccc1)Nc1ccnc(Cl)c1
active: [9] 15 µM | [12] 9.85 µM | [13] 6.08 µM | [16] 31.1 µM | [20] 20 µM
inactive: all other assays above

CNC(=O)ON=CC(C)(C)SC
active: [1] 1.34 µM | [13] 2.13 µM
inactive: all other assays above

N#Cc1cc(Br)c(O)c(Br)c1
active: [7] 9.86 µM | [10] 3.97 µM | [11] 20 µM | [14] 4.08 µM | [18] 31.2 µM | [19] 20 µM | [20] 26.4 µM
not listed: [3]
inactive: all other assays above

COC(=O)C(C)Oc1ccc(Oc2ccc(Cl)cc2Cl)cc1 (stereo not given)
inactive: [1] | [2] | [4] | [5] | [6] | [7] | [8] | [9] | [10] | [11] | [12] | [14] | [15] | [16] | [17] | [18] | [19] | [20]
active: [1] 5.15 µM | [5] 20 µM | [6] 21.1 µM and 31.6 µM | [7] 29.2 µM and 34.7 µM | [12] 28.9 µM | [13] 11.4 µM and 12 µM and 23.5 µM | [18] 10.9 µM | [19] 13.6 µM

CCCN(CCC)c1c([N+](=O)[O-])cc(S(N)(=O)=O)cc1[N+](=O)[O-]
active: [2] 34.6 µM | [5] 32.8 µM | [7] 33.6 µM [middle of 4 runs] | [8] 36.9 µM and 32.6 µM and 36.7 µM | [9] 33.1 µM [middle of 4 runs] | [10] 31.8 µM [middle of 4 runs] | [11] 33.5 µM [middle of 4 runs] | [12] 37.8 µM and 35.1 µM and 33 µM | [13] 34.7 µM | [14] 32.3 µM [middle of 4 runs] | [15] 34.3 µM and 38.1 µM and 32.8 µM | [16] 33.6 µM and 32.2 µM | [17] 34.6 µM [middle of 4 runs] | [18] 38.7 µM [middle of 4 runs] | [19] 35.8 µM [middle of 4 runs] | [20] 32.6 µM [middle of 4 runs]
inactive: [1] | [2] | [5] | [6] | [8] | [12] | [13] | [15] | [16]
